This note sets out measurements from PubChem BioAssay (EPA / NIEHS).

Results filed as inconclusive are left out. Activity calls are given as the source filed them. Rule for the calls: active = hit-call score of the fitted dose curve at least 0.9, where 1 is the maximum; inconclusive = response in the unintended direction; inactive = score below 0.9.

The test in a line: ACEA_ER_AUC_viability: ACEA Biosciences xCELLigence Real-Time Cell Analysis on Estrogen Receptor Agonism for Viability (AID 2283782).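 Note: hit means loss of impedance signal meaning reduced cell growth or viability.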 The method in brief:
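Read-out: real-time electrical impedance (RT-CES) area under curve, loss of signal taken as reduced viability, normalized to DMSO baseline. T-47D cells, charcoal-stripped serum medium, compounds up to 100 uM final, continuous exposure, 80 h.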
As for `CCOc1cc(C=O)ccc1O`, the outcome was inactive.

Take `Brc1ccc(Br)cc1`: the compound was called inactive. With `CCCCS(=O)(=O)Cl`, the AC50 (usually the midpoint of the concentration-response curve, whichever way the signal moves) was 53.1 µM (active). Still for that read-out and setting: the result for `O=C/C(Cl)=C(/Cl)C(=O)O` reads 73.9 µM (active). For `C1CN2CCN1CC2`, the call was inactive. The same measure, in the same setting: the result for `c1ccc2c(c1)Oc1ccccc1O2` reads “inactive”; that for `CCOP(=S)(OCC)OP(=S)(OCC)OCC`, “inactive”; that for `CCC(C)(C#N)N=NC(C)(C#N)CC` (stereo not drawn), “inactive”.

Take `ClCCN1CCOCC1`: the AC50 is 31.6 µM (active).

For the compound `N#Cc1ccccc1Cl`, the call was inactive. As to `COCC(=O)N(c1c(C)cccc1C)[C@H](C)C(=O)OC`, the half-maximal activity concentration (AC50) was 50 µM (active). In the case of `O=NN1CCCCCCC1`, the compound was classed as inactive. With `CC(C)[C@H](C(=O)OC(C#N)c1cccc(Oc2ccccc2)c1)c1ccc(OC(F)F)cc1` (stereo partly drawn), the AC50 was 38 µM (active). With `O=C(CCl)NCO`, the result was inactive.

With `C=C(C)C(=O)OCC(CC)CCCC` (stereo not drawn), the outcome was inactive. On to `Cc1ccccc1OP(=O)(Oc1ccccc1)Oc1ccccc1`, for which the concentration at half-maximal activity (AC50) was 62.9 µM (active). With `CC[N+](CC)(CC)CC`, the compound was classed as inactive. The same measure, in the same setting: the result for `CCN(N=O)C(N)=O` reads “inactive”.

As to `CCCCCCCCCCBr`, the compound was called inactive. The same measure, in the same setting: the result for `CCOC(=O)C(SP(=S)(OC)OC)c1ccccc1` (stereo not drawn) reads “inactive”; that for `O=C(O)COc1cc(Cl)c(Cl)cc1Cl`, “inactive”. For the compound `ClCc1ccccc1CCl`, the AC50 is 29.6 µM (active). Regarding `C=CCN=C=S`, the call was inactive.

On to `c1ccc2sc(SNC3CCCCC3)nc2c1`, for which the half-maximal activity concentration (AC50) was 85.5 µM (active). With `Brc1c(Br)c(Br)c(Oc2c(Br)c(Br)c(Br)c(Br)c2Br)c(Br)c1Br`, the compound was classed as inactive.

With `CCCCC(CC)COC(=O)Cl` (stereo not drawn), the outcome was inactive. For `CCCCC(CC)C(=O)Cl` (stereo not drawn), the call was inactive. On to `CC1(C)[C@H](C(=O)O[C@H](C#N)c2cccc(Oc3ccccc3)c2)[C@@H]1/C=C(\Cl)C(F)(F)F`, for which the AC50 was 42.5 µM (active).
